Columns and labels:
Assay in all cases: DAPPL (digital affinity profiling via proximity ligation, sequencing); 10 mM Tris-HCl pH 7.5, 50 mM NaCl, 1 mM DTT, 4% glycerol, room temperature, 30 min; GST-TFs on glutathione beads, 16-mer random dsDNA library, 0.1% formaldehyde crosslink after washing; high values mean tight binding
[1] = biological target: T1, FEV (Homo sapiens, UniProt Q99581 1-238); details: protein: recombinant; tags: N-terminal GST; dsDNA, one strand shown
T1 sequence: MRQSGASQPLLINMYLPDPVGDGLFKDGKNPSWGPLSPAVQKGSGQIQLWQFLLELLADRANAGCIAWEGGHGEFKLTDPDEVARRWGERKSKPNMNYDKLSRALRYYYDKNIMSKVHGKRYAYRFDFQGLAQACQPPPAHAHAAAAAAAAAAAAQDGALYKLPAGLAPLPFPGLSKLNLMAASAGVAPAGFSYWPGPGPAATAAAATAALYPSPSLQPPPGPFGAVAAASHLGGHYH
Outline: (§1)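 Binding signal is each hexamer's read frequency for a factor divided by its frequency in the tag-only sample. The factors were GST-fused human transcription factors from yeast, captured on glutathione beads, DNA-barcoded and pooled with that sample. Pools were incubated with 200 nmole of a random double-stranded 16-mer DNA library in Tris/NaCl/DTT/glycerol buffer at room temperature for 30 min, then washed, crosslinked with 0.1% formaldehyde, proximity-ligated with BsaI/T4 ligase (1 h, 37 °C), PCR-amplified and sequenced on an Illumina NextSeq500.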

[2] = biological target: ETV5 (Homo sapiens, UniProt P41161 1-510); details: protein: recombinant; tags: N-terminal GST; dsDNA, one strand shown
Outline: as §1

[3] = biological target: HSF1 (Homo sapiens, UniProt Q00613 1-529); details: protein: recombinant; tags: N-terminal GST; chain copies: 3; dsDNA, one strand shown
Outline: as §1

[4] = biological target: T2, SPIC (Homo sapiens, UniProt Q8N5J4 1-248); details: protein: recombinant; tags: N-terminal GST; dsDNA, one strand shown
T2 sequence: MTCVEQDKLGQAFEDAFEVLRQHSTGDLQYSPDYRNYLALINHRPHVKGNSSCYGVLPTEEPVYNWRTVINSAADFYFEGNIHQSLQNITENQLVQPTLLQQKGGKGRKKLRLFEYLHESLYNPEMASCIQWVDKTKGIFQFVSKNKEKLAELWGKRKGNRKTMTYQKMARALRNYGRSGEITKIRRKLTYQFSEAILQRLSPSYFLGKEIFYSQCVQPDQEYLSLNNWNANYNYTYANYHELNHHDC
Outline: as §1

[5] = biological target: ELF4 (Homo sapiens, UniProt Q99607 1-663); details: protein: recombinant; tags: N-terminal GST; dsDNA, one strand shown
Outline: as §1

[6] = biological target: T3, ELK4 (Homo sapiens, UniProt P28324-2 1-405); details: protein: recombinant; tags: N-terminal GST; dsDNA, one strand shown
T3 sequence: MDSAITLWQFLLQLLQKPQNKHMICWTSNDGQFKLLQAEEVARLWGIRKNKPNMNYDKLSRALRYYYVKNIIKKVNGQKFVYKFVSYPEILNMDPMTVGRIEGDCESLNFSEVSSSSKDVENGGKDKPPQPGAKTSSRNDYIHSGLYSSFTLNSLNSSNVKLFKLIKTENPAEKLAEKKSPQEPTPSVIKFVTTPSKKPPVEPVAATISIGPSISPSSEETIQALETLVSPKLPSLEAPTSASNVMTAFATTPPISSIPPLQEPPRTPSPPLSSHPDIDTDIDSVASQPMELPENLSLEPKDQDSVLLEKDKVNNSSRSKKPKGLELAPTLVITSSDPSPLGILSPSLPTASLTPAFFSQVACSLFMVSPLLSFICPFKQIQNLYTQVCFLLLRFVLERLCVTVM
Outline: as §1

[7] = biological target: T4, ETV2 (Homo sapiens, UniProt O00321 1-342); details: protein: recombinant; tags: N-terminal GST; dsDNA, one strand shown
T4 sequence: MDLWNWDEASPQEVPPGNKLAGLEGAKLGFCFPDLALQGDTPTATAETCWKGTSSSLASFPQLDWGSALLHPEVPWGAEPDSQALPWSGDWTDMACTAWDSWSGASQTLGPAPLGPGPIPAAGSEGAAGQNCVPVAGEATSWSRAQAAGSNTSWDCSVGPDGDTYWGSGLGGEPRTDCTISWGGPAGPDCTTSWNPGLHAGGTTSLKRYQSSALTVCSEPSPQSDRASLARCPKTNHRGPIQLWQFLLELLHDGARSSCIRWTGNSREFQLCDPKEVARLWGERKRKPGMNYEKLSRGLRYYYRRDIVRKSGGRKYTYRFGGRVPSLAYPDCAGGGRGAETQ
Outline: as §1

[8] = biological target: T5, ELF3 (Homo sapiens, UniProt P78545 1-371); details: protein: recombinant; tags: N-terminal GST; dsDNA, one strand shown
T5 sequence: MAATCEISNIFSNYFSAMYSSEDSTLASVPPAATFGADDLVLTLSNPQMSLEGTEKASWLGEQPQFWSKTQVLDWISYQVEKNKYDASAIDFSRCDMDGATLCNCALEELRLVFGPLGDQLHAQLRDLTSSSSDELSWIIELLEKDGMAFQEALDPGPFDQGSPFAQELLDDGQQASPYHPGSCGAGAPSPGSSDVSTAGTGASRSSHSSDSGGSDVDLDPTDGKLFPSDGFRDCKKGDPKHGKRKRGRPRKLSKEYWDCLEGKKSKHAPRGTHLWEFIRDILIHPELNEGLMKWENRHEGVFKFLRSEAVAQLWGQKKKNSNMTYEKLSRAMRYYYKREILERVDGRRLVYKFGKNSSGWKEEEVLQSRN
Outline: as §1

[9] = biological target: CRX (Homo sapiens, UniProt O43186 1-299); details: protein: recombinant; tags: N-terminal GST; dsDNA, one strand shown
Outline: as §1

[10] = biological target: ETV1 (Homo sapiens, UniProt P50549 1-477); details: protein: recombinant; tags: N-terminal GST; dsDNA, one strand shown
Outline: as §1

[11] = biological target: T6, ERF (Homo sapiens, UniProt P50548 1-548); details: protein: recombinant; tags: N-terminal GST; dsDNA, one strand shown
T6 sequence: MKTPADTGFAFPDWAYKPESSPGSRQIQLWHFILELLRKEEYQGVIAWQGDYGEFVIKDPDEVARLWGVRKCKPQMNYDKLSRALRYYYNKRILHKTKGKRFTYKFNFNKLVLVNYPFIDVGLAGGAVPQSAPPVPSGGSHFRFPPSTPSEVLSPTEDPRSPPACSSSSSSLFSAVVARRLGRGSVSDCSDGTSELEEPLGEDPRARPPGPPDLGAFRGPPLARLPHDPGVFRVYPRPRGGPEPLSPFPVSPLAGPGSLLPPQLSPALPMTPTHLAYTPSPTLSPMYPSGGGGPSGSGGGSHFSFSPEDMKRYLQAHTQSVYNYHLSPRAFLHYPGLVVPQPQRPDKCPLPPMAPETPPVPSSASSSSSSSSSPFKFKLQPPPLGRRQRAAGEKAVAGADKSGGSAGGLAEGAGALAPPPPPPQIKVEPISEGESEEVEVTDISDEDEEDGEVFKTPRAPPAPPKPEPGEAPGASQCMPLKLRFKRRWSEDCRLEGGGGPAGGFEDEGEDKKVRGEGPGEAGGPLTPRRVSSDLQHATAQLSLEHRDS
Outline: as §1

[12] = biological target: T7, ETV3L (Homo sapiens, UniProt Q6ZN32 1-361); details: protein: recombinant; tags: N-terminal GST; dsDNA, one strand shown
T7 sequence: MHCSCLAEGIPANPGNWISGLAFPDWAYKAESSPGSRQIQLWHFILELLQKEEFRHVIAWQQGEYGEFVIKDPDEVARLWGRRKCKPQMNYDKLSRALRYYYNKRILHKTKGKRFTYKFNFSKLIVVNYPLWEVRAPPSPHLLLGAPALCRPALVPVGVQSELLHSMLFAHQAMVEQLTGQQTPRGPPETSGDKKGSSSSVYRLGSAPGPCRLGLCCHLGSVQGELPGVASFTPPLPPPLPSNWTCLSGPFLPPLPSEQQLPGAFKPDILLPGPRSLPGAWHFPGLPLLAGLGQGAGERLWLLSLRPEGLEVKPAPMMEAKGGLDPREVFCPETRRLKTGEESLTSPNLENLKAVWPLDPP
Outline: as §1

[13] = biological target: T8, ETS2 (Homo sapiens, UniProt P15036 1-469); details: protein: recombinant; tags: N-terminal GST; dsDNA, one strand shown
T8 sequence: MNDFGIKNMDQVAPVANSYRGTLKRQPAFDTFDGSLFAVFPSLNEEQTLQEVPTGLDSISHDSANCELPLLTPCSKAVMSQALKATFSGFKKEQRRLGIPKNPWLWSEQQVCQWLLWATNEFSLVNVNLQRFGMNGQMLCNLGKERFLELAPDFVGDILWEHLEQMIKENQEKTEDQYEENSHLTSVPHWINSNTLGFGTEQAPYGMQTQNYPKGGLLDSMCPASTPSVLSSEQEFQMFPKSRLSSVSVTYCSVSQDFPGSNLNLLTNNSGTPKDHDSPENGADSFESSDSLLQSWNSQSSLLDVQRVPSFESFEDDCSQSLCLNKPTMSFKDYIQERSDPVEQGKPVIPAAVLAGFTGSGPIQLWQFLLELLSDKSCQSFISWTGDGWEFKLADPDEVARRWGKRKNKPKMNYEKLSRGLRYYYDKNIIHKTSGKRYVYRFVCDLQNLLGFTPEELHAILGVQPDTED
Outline: as §1

[14] = biological target: T9, SPDEF (Homo sapiens, UniProt O95238 1-335); details: protein: recombinant; tags: N-terminal GST; dsDNA, one strand shown
T9 sequence: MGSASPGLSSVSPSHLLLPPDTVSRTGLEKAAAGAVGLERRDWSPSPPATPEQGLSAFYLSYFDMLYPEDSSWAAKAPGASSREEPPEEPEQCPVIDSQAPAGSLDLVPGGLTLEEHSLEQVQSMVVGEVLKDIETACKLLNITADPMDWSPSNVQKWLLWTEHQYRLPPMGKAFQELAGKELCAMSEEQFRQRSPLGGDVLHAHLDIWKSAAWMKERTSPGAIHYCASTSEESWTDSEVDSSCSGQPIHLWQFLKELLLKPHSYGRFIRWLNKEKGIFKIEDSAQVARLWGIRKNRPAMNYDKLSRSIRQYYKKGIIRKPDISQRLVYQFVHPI
Outline: as §1

[15] = biological target: T10, ETV7 (Homo sapiens, UniProt Q9Y603 1-341); details: protein: recombinant; tags: N-terminal GST; dsDNA, one strand shown
T10 sequence: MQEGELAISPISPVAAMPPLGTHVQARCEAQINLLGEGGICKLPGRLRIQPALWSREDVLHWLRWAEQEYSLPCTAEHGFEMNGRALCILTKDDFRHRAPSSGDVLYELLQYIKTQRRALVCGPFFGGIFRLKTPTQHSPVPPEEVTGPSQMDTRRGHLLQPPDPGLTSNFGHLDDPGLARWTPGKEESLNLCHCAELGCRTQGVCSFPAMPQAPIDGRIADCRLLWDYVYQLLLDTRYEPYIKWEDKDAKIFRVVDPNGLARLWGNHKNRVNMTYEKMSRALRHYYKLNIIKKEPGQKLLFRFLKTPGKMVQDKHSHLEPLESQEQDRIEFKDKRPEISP
Outline: as §1

[16] = biological target: T11, ELF5 (Homo sapiens, UniProt Q9UKW6-2 1-255); details: protein: recombinant; tags: N-terminal GST; dsDNA, one strand shown
T11 sequence: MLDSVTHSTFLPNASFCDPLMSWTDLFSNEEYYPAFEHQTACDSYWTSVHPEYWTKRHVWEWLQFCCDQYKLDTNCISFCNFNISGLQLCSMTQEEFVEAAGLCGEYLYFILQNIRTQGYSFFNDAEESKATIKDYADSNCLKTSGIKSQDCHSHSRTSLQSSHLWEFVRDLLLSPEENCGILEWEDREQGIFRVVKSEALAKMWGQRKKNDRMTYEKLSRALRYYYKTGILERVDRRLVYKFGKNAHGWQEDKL
Outline: as §1

[17] = biological target: T12, ETV3 (Homo sapiens, UniProt P41162-2 1-143); details: protein: recombinant; tags: N-terminal GST; dsDNA, one strand shown
T12 sequence: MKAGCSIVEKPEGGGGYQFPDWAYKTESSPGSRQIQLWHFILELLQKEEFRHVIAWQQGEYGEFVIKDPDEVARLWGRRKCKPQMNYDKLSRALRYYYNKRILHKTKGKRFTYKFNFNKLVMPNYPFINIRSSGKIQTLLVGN
Outline: as §1

[18] = biological target: ETV6 (Homo sapiens, UniProt P41212 1-452); details: protein: recombinant; tags: N-terminal GST; dsDNA, one strand shown
Outline: as §1

Chain of ETV5 (P41161 whole entry): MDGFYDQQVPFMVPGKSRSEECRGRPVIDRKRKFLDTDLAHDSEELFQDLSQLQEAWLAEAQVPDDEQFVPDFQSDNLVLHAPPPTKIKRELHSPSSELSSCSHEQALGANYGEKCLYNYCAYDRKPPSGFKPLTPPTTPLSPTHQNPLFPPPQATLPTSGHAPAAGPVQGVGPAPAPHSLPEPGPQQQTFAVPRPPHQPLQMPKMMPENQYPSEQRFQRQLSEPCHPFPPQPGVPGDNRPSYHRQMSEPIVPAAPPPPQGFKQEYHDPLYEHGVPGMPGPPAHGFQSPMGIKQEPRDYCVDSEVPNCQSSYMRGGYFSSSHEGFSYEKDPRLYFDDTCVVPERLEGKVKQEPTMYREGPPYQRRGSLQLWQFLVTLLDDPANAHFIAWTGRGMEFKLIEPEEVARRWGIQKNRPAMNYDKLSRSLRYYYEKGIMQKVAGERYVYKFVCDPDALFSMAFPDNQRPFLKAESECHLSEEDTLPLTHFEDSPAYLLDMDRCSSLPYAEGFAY
Chain of CRX (O43186 whole entry): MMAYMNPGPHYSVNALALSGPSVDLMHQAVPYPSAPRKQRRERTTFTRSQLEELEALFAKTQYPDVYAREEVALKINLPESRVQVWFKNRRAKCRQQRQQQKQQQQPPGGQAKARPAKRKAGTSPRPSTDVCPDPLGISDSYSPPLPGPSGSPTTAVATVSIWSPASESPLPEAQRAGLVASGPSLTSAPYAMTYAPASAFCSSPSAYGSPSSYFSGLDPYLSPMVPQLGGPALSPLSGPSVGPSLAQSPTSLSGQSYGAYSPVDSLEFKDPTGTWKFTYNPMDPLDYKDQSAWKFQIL
Chain of ETV1 (P50549 whole entry): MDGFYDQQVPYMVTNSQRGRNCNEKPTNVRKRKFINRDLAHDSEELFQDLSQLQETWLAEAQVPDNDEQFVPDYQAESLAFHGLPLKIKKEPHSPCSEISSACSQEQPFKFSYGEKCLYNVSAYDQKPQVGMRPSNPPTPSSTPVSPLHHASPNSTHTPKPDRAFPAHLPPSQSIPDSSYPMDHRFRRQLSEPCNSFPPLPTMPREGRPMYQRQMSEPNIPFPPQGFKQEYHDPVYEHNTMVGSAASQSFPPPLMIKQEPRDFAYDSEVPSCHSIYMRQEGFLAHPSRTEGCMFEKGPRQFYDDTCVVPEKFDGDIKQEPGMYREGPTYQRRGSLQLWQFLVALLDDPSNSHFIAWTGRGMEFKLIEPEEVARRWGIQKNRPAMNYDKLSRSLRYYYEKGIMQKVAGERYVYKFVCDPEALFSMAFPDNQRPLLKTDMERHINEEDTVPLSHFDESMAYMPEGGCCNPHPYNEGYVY
Chain of ELF4 (Q99607 whole entry): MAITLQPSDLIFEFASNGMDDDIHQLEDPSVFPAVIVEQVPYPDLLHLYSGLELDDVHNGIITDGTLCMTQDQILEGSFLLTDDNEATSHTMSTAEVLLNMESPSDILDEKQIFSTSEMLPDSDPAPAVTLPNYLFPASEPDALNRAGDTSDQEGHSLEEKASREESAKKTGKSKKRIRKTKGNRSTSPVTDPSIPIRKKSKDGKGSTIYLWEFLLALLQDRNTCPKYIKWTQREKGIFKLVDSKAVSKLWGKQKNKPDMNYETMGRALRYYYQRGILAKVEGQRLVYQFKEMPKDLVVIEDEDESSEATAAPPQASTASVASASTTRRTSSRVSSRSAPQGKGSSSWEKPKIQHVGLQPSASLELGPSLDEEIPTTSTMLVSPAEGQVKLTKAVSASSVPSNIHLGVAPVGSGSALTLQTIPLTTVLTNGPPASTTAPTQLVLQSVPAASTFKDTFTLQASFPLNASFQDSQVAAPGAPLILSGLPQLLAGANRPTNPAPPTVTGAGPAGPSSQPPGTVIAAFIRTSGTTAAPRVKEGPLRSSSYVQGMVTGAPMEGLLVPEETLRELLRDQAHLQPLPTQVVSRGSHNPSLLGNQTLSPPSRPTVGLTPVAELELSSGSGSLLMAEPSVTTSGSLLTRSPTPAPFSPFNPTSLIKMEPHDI
Chain of HSF1 (Q00613 whole entry): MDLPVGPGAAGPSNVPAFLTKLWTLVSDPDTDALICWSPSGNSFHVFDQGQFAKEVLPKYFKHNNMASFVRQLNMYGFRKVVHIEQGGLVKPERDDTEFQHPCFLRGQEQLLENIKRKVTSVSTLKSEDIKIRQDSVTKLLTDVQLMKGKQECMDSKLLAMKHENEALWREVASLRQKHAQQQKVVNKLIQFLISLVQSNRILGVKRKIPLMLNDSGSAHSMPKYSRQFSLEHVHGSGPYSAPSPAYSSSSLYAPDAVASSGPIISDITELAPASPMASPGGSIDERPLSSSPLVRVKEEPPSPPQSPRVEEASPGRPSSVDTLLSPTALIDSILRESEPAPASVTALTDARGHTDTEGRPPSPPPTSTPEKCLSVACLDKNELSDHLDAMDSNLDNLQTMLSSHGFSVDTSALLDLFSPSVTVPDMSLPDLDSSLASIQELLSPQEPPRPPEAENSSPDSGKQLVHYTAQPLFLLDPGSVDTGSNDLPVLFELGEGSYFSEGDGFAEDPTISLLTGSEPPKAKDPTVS
Chain of ETV6 (P41212 whole entry): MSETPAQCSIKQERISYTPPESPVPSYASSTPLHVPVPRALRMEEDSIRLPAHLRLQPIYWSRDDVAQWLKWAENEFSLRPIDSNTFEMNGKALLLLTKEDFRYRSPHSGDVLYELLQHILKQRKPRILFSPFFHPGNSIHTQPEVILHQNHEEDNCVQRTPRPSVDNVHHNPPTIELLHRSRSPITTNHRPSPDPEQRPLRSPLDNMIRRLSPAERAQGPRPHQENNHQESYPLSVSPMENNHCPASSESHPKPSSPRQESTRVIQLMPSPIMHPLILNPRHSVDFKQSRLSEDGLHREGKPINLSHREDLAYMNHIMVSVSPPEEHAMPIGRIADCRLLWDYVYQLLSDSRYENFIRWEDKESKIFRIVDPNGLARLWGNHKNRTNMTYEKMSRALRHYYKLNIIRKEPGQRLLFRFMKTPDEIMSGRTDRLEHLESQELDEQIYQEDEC

Sequence | binding signal [1] | binding signal [2] | binding signal [3] | binding signal [4] | binding signal [5] | binding signal [6] | binding signal [7] | binding signal [8] | binding signal [9] | binding signal [10] | binding signal [11] | binding signal [12] | binding signal [13] | binding signal [14] | binding signal [15] | binding signal [16] | binding signal [17] | binding signal [18]
CTACCA | 1.14 fold enrichment (6-mer frequency, TF over GST control) | 1.2 fold enrichment (6-mer frequency, TF over GST control) | 1.24 fold enrichment (6-mer frequency, TF over GST control) | 1.14 fold enrichment (6-mer frequency, TF over GST control) | 1.39 fold enrichment (6-mer frequency, TF over GST control) | 1.24 fold enrichment (6-mer frequency, TF over GST control) | 1.1 fold enrichment (6-mer frequency, TF over GST control) | 1.17 fold enrichment (6-mer frequency, TF over GST control) | 1.09 fold enrichment (6-mer frequency, TF over GST control) | 1.27 fold enrichment (6-mer frequency, TF over GST control) | 1.26 fold enrichment (6-mer frequency, TF over GST control) | 1.21 fold enrichment (6-mer frequency, TF over GST control) | 1.26 fold enrichment (6-mer frequency, TF over GST control) | 1.23 fold enrichment (6-mer frequency, TF over GST control) | 1.29 fold enrichment (6-mer frequency, TF over GST control) | 1.26 fold enrichment (6-mer frequency, TF over GST control) | 1.21 fold enrichment (6-mer frequency, TF over GST control) | 1.26 fold enrichment (6-mer frequency, TF over GST control)
TTCTCT | 1.22 fold enrichment (6-mer frequency, TF over GST control) | 1.24 fold enrichment (6-mer frequency, TF over GST control) | 1.84 fold enrichment (6-mer frequency, TF over GST control) | 1.16 fold enrichment (6-mer frequency, TF over GST control) | 1.26 fold enrichment (6-mer frequency, TF over GST control) | 1.33 fold enrichment (6-mer frequency, TF over GST control) | 1.29 fold enrichment (6-mer frequency, TF over GST control) | 1.37 fold enrichment (6-mer frequency, TF over GST control) | 1.49 fold enrichment (6-mer frequency, TF over GST control) | 1.36 fold enrichment (6-mer frequency, TF over GST control) | 1.19 fold enrichment (6-mer frequency, TF over GST control) | 1.39 fold enrichment (6-mer frequency, TF over GST control) | 1.23 fold enrichment (6-mer frequency, TF over GST control) | 1.31 fold enrichment (6-mer frequency, TF over GST control) | 1.26 fold enrichment (6-mer frequency, TF over GST control) | 1.35 fold enrichment (6-mer frequency, TF over GST control) | 1.3 fold enrichment (6-mer frequency, TF over GST control) | 1.24 fold enrichment (6-mer frequency, TF over GST control)
